Inconclusive results are not listed. The source made the active and inactive calls. Rule for the calls: active = hit-call score of the fitted dose curve at least 0.9, where 1 is the maximum; inconclusive = response in the unintended direction; inactive = score below 0.9.
Key:
[1] = biological target: Cellular tumor antigen p53 (Homo sapiens) (UniProt P04637); experiment: TOX21_p53_BLA_p3_ratio: Tox21 HCT-116 p53 Agonism Beta-lactamase Assay, Ratio, Phase 3 (AID 2283596)
Procedure, shortened: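 Cells were seeded at 4000/well, rested 5 h at 37C, then dosed with DMSO compound solutions (217-fold dilution) for 16 h. CCF4-AM substrate was loaded for 2 h at room temperature, and the 460/530 nm emission ratio was fitted for gain of signal versus DMSO.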

[2] = biological target: Cellular tumor antigen p53 (Homo sapiens) (UniProt P04637); experiment: TOX21_p53_BLA_p5_ratio: Tox21 HCT-116 p53 Agonism Beta-lactamase Assay, Ratio, Phase 5 (AID 2283599)
Procedure, shortened: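 Beta-lactamase reporter ratio (blue 460 nm over green 530 nm, 405 nm excitation) after 2 h CCF4-AM loading, in HCT-116 cells exposed 16 h at 37 C to compounds pinned at 217-fold dilution. Increases relative to DMSO baseline scored.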

[3] = TOX21_p53_BLA_p5_viability: Viability Assessment in the Tox21 HCT-116 p53 Agonism Beta-lactamase Assay, Phase 5 (AID 2283600)
Procedure, shortened: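 Viability came from CellTiter-Glo ATP luminescence, read after 30 min at room temperature. Before this, HCT-116 p53-bla cells (4000/well) had 16 hours of compound exposure at 37C, with DMSO stocks diluted 217-fold on transfer.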

[4] = biological target: Cellular tumor antigen p53 (Homo sapiens) (UniProt P04637); experiment: TOX21_p53_BLA_p4_ratio: Tox21 HCT-116 p53 Agonism Beta-lactamase Assay, Ratio, Phase 4 (AID 2283601)
Procedure, shortened: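 Signal is the blue/green (460nm/530nm) ratio of cleaved versus uncleaved CCF4-AM substrate, read after 2 h substrate loading. Cells were HCT116 carrying the p53-responsive beta-lactamase reporter, dosed 16 h at 37C, 5% CO2; CellTiter-Glo measured in parallel.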

[5] = Tanguay_ZF_120hpf_MORT_legacy: (Legacy) Oregon State University Tanguay Lab 120 Hour Post-fertilization zebrafish Assay for Mortality (AID 2283633)
Procedure, shortened: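 Static waterborne exposure from 6 to 120 hpf at 28C of single dechorionated wild-type (5D) embryos per well, 0.64% DMSO final. Death recorded present/absent by brightfield at 24 and 120 hpf.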

[6] = Tanguay_ZF_120hpf_AXIS_legacy: (Legacy) Oregon State University Tanguay Lab 120 Hour Post-fertilization zebrafish Assay for Body Axis Malformation (AID 2283635)
Procedure, shortened: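 Binary scoring of axis defects at 120 hpf under brightfield, fitted positive versus DMSO. Tropical 5D embryos, chorion removed by pronase at 4 hpf, were singly exposed in sealed, dark plates at 28C from 6 hpf; DMSO 0.64% final.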

[7] = Tanguay_ZF_120hpf_SNOU_legacy: (Legacy) Oregon State University Tanguay Lab 120 Hour Post-fertilization zebrafish Assay for Snout Malformation (AID 2283637)
Procedure, shortened: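 Binary snout-malformation call at 120 hpf in wild-type 5D embryos, chorion removed by pronase, under static exposure from 6 hpf at 28C (0.64% DMSO). Embryos dying by 24 or 120 hpf excluded.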

[8] = Tanguay_ZF_120hpf_JAW_legacy: (Legacy) Oregon State University Tanguay Lab 120 Hour Post-fertilization zebrafish Assay for Jaw Malformation (AID 2283638)
Procedure, shortened: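 Binary jaw-malformation call at 120 hpf by brightfield microscopy. Embryos (Tropical 5D strain, chorion removed at 4 hpf) were dosed statically at 6 hpf, one per well, at 28C with 0.64% DMSO. Embryos that died were not scored.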

[9] = Tanguay_ZF_120hpf_OTIC_legacy: (Legacy) Oregon State University Tanguay Lab 120 Hour Post-fertilization zebrafish Assay for Otic Vesicle Malformation (AID 2283639)
Procedure, shortened: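 Binary scoring of otic vesicle defects at 120 hpf in zebrafish (Tropical 5D) held under static exposure at 28C, sealed and shaded, with final DMSO 0.64%. Embryos dying by 24 or 120 hpf excluded; fitted positively against DMSO.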

[10] = Tanguay_ZF_120hpf_PE_legacy: (Legacy) Oregon State University Tanguay Lab 120 Hour Post-fertilization zebrafish Assay for Pericardial Edema (AID 2283640)
Procedure, shortened: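 Scoring was binary, by brightfield microscopy at 120 hpf, and skipped where mortality occurred. Wild-type embryos were kept under sealed, foil-covered static exposure at 28C in 0.64% (vol/vol) DMSO.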

[11] = Tanguay_ZF_120hpf_SOMI_legacy: (Legacy) Oregon State University Tanguay Lab 120 Hour Post-fertilization zebrafish Assay for Somite Malformation (AID 2283647)
Procedure, shortened: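 Binary somite-defect scoring at 120 hpf, omitted for embryos that died, in wild-type (Tropical 5D) zebrafish with chorion removed by pronase at 4 hpf; static exposure began 6 hpf, single embryos per well, 28C, 0.64% DMSO; fitted positive versus DMSO.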

[12] = Tanguay_ZF_120hpf_PFIN_legacy: (Legacy) Oregon State University Tanguay Lab 120 Hour Post-fertilization zebrafish Assay for Pectoral Fin Malformation (AID 2283648);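 note: each larva judged yes or no for fin defect by brightfield with dead larvae skipped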
Procedure, shortened: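 Pectoral fin malformation was recorded as a binary endpoint at 120 hpf in wild-type Tropical 5D larvae, which had been dechorionated and exposed statically from 6 hpf at 28C in 0.64% DMSO. Dead embryos were excluded.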

[13] = Tanguay_ZF_120hpf_CFIN_legacy: (Legacy) Oregon State University Tanguay Lab 120 Hour Post-fertilization zebrafish Assay for Caudal Fin Malformation (AID 2283649)
Procedure, shortened: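 Binary brightfield scoring of caudal fin defects at 120 hpf after static, light-shielded exposure at 28C from 6 hpf. Tropical 5D embryos, chorion removed with pronase at 4 hpf, final DMSO 0.64%.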

[14] = Tanguay_ZF_120hpf_PIG_legacy: (Legacy) Oregon State University Tanguay Lab 120 Hour Post-fertilization zebrafish Assay for Pigmentation Malformation (AID 2283650)
Procedure, shortened: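 Pigment malformation recorded as a binary call at 120 hpf in zebrafish (Tropical 5D) exposed singly from 6 hpf after pronase dechorionation. Static, sealed, 28C exposure, 0.64% DMSO; mortality excludes scoring; positive-direction fit against DMSO.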

[15] = Tanguay_ZF_120hpf_CIRC_legacy: (Legacy) Oregon State University Tanguay Lab 120 Hour Post-fertilization zebrafish Assay for Circulatory Malformation (AID 2283651)
Procedure, shortened: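 Binary circulatory malformation call at 120 hpf by brightfield imaging of zebrafish larvae; chorion removed at 4 hpf, static exposure from 6 hpf in sealed dark plates at 28C, final DMSO 0.64%; non-mortality endpoints skipped if embryo died.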

[16] = Tanguay_ZF_120hpf_SWIM_legacy: (Legacy) Oregon State University Tanguay Lab 120 Hour Post-fertilization zebrafish Assay for Swim Bladder Malformation (AID 2283654);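 note: swim bladder malformation in each larva scored yes or no under brightfield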
Procedure, shortened: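 Scoring is binary for swim bladder defects at 120 hpf, by brightfield inspection of zebrafish larvae. Embryos were exposed singly from 6 hpf after pronase dechorionation, at 28C with 0.64% DMSO; mortality excluded scoring.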

[17] = Tanguay_ZF_120hpf_YSE_legacy: (Legacy) Oregon State University Tanguay Lab 120 Hour Post-fertilization zebrafish Assay for Yolk Sac Edema (AID 2283634)
Procedure, shortened: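 Presence or absence of yolk sac edema was recorded at 120 hpf in surviving larvae. These were wild-type Tropical 5D embryos, chorion removed at 4 hpf, held in static exposure at 28C from 6 hpf with 0.64% DMSO vehicle.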

[18] = Tanguay_ZF_120hpf_BRAI_legacy: (Legacy) Oregon State University Tanguay Lab 120 Hour Post-fertilization zebrafish Assay for Brain Malformation (AID 2283641)
Procedure, shortened: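 Binary brightfield scoring of brain malformation at 120 hpf in Tropical 5D larvae held under static exposure at 28C (0.64% v/v DMSO), non-mortality endpoints skipped if dead. Positive control: 5uM trimethyltin chloride; fit versus DMSO.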

[19] = TOX21_p53_BLA_p4_viability: Viability Assessment in the Tox21 HCT-116 p53 Agonism Beta-lactamase Assay, Phase 4 (AID 2283597);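 note: hits lower the luminescence signal meaning cytotoxicity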
Procedure, shortened: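 Cytotoxicity as reduced cellular ATP (CellTiter-Glo luminescence, 30 min room temperature), measured in the same wells following the CCF4 FRET p53 reading. Human HCT-116 cells received compounds in DMSO (217-fold dilution) for 16 h.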

Measured: AC50

Chain of Cellular tumor antigen p53 (Homo sapiens) (P04637 whole entry, looked up): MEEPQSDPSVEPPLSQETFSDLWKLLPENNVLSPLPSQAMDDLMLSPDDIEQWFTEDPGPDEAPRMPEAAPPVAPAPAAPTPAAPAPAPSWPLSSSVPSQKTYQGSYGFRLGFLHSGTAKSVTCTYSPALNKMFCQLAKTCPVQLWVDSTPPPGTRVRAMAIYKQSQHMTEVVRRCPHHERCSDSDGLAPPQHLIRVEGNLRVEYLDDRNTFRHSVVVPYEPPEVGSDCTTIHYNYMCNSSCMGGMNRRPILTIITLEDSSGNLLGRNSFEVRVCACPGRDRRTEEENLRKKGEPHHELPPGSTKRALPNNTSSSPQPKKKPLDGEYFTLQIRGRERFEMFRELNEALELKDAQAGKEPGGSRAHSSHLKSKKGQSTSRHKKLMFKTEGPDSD

CCCc1ccc(O)c(OC)c1
inactive: [1] | [2] | [3] | [4]

Nc1ccc(C(=O)O)cc1
not listed: [17] | [18] | [19]
inactive: all other assays above

O=C(O)c1cc(O)c2ccccc2c1O
inactive: [1] | [2] | [3] | [4]

c1ccc2c(c1)[nH]c1ccccc12
inactive: [1] | [2] | [3] | [4]

CCC(C)(O)CCCC(C)C (centres undefined)
inactive: [1] | [2] | [3] | [4]

Cc1ccc([N+](=O)[O-])cc1N
not listed: [19]
inactive: all other assays above

Cc1ccccc1CCO
inactive: [1] | [2] | [4]

CC1CC(=O)CC(C)(C)C1 (centres undefined)
inactive: [1] | [2] | [3] | [4]

CCN1CCCC1=O
inactive: [1] | [2] | [3] | [4]

CCCCCCCCCCCCC
inactive: [1] | [2] | [3] | [4]

CCOC(=O)/C=C\C(=O)OCC
inactive: [1] | [2] | [3] | [4]

CO[Si](CCCS)(OC)OC
inactive: [1] | [2] | [3] | [4]

CC(C)(C)C1CCC(=O)CC1
inactive: [1] | [2] | [3] | [4]

CCCC1CCCC(=O)O1 (centres undefined)
inactive: [1] | [2] | [3] | [4]

O=S(=O)(O)c1ccc(Nc2nc(Nc3ccc(C=Cc4ccc(Nc5nc(Nc6ccc(S(=O)(=O)O)cc6)nc(N(CCO)CCO)n5)cc4S(=O)(=O)O)c(S(=O)(=O)O)c3)nc(N(CCO)CCO)n2)cc1
active: [1] 41.3 µM | [2] 42.6 µM | [4] 37.1 µM

CC(=O)C(C)C
inactive: [1] | [2] | [3] | [4]

COc1ccc(C(=O)c2ccccc2)c(O)c1
inactive: [1] | [2] | [3] | [4]

CC(C)=CCCC(C)=CC#N
inactive: [1] | [2] | [4]

CCCCCC(=O)OCC
inactive: [2]

CC1OC(=O)C(C)OC1=O (centres undefined)
inactive: [1] | [3]

O=C(O)CC(C(=O)O)S(=O)(=O)O (centres undefined)
inactive: [3] | [4]

CO[Si](C)(C)OC
inactive: [19] | [2] | [3] | [4]

CC(Cl)COP(=O)(OCC(C)Cl)OCC(C)Cl (centres undefined)
inactive: [19] | [2]

CC1=C(O)C(=O)C(C)O1 (centres undefined)
inactive: [2] | [3] | [4]

O=C(C=Cc1ccccc1)OCCc1ccccc1
inactive: [1] | [3] | [4]

CCCC(CC)c1ccccc1 (centres undefined)
inactive: [19]

CCCCC(CC)COC(=O)/C=C/c1ccc(OC)cc1 (centres undefined)
inactive: [19] | [3]

CCCCCCOC(=O)CCCCC(=O)OCCCCCC
inactive: [19]

CC(C)COC(=O)CC(C(=O)OCC(C)C)S(=O)(=O)O (centres undefined)
inactive: [19] | [2] | [4]

c1ccc2cnccc2c1
inactive: [4]

C[Si]1(C)O[Si](C)(C)O[Si](C)(C)O[Si](C)(C)O[Si](C)(C)O1
inactive: [3] | [4]

C=CC(=O)OCC(C)OCC(C)OCC(C)OC(=O)C=C (centres undefined)
inactive: [1] | [2] | [4]

C/C=C/C=C/CCCCCCCO
inactive: [19] | [2] | [3]

Nc1ccc(C(=O)OCCCOC(=O)c2ccc(N)cc2)cc1
inactive: [19] | [2] | [3]

CC1=CC=C(C(C)C)CC1
inactive: [2] | [3]

CCOC(=O)c1ccc(C)cc1
inactive: [1] | [4]

CCCCCCCCCCCC(C)=O
inactive: [3] | [4]

CCN1CN(CC)CN(CC)C1
inactive: [19]

NNS(=O)(=O)c1ccc(Oc2ccc(S(=O)(=O)NN)cc2)cc1
inactive: [2] | [3] | [4]

CC(C)CCCCCOC(=O)CS
inactive: [19] | [2] | [3]

COC(=O)c1ccccc1C
inactive: [1] | [3] | [4]

N#Cc1ccc(C2CCCc3cncn32)cc1 (centres undefined)
inactive: [2] | [3] | [4]

CCCCCCCCCC(C)=O
inactive: [2]

CCOC(=O)c1ccccc1C
inactive: [19] | [2] | [3] | [4]

CCc1occc(=O)c1O
inactive: [3]

COCC(=O)O
inactive: [19] | [3] | [4]

Nc1ccnc(=O)[nH]1
inactive: [19] | [3] | [4]

O=C1CCCCCCCCCCC1
inactive: [1] | [3] | [4]

CC1=NN(c2ccc(S(=O)(=O)O)cc2)C(=O)C1N=Nc1ccccc1 (centres undefined)
inactive: [19] | [4]

C=CCCCCCCCCC=O
inactive: [19] | [2] | [3]

CC(=O)OCCc1ccccc1
inactive: [19] | [2] | [3] | [4]

CC1=CCC2CC1C2(C)C (centres undefined)
inactive: [19]

CC(C)CC(=O)OCc1ccccc1
inactive: [19] | [2] | [3] | [4]
